Assay outcomes deposited in PubChem BioAssay by National Center for Advancing Translational Sciences (NCATS).
EPAC2 antagonist = qHTS for Antagonist of cAMP-regulated guanine nucleotide exchange factor 2 (EPAC2): primary screen | Rap guanine nucleotide exchange factor 4 (Homo sapiens), Q8WZA2 | EPAC2 GEF exchange of Rap1B-BODIPY-GDP, fluorescence | Potency, µM (top dose mostly 114 µM), hits mostly inhibitors | hit rate 0.18% among 360,000; further: nearly all actives have a fitted effect of over 45% in size
EPAC1 antag = qHTS for Antagonist of cAMP-regulated guanine nucleotide exchange factor 3 (EPAC1): primary screen; EPAC1 GEF assay, Rap1b-BODIPY-GDP exchange fluorescence; Potency, µM (top dose mostly 115 µM), most hits filed as inhibitors; hit rate 0.14% among 360,000; AID 720709, 2013; further: nearly all actives have a fitted effect of over 50% in size
Target sequence (O95398 whole entry, looked up): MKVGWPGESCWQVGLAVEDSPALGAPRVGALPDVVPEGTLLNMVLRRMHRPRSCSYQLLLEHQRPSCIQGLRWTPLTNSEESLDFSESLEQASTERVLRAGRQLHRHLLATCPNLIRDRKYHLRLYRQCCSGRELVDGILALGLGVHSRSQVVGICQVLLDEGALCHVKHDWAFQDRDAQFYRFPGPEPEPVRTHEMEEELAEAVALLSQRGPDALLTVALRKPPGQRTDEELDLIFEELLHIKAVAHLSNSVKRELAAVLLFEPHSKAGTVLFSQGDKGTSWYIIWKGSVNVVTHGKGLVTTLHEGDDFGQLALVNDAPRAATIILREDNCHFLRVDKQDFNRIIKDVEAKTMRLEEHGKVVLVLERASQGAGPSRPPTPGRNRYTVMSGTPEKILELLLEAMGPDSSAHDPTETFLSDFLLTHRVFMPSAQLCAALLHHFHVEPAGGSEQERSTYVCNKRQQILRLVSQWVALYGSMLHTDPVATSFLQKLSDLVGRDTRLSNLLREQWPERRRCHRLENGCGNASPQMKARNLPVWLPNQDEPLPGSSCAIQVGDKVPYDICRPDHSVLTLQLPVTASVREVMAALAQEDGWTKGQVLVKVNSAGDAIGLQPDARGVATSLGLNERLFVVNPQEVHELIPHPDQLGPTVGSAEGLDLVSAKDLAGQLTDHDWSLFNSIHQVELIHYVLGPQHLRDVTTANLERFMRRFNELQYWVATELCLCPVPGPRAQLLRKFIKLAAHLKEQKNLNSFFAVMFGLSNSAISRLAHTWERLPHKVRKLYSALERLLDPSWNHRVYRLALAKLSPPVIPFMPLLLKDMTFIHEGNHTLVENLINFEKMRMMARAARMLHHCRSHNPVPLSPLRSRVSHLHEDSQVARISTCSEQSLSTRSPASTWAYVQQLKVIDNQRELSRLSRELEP
USP1 inh = Inhibitors of USP1/UAF1: Primary Screen. Ubiquitin carboxyl-terminal hydrolase 1 (Homo sapiens), O94782. recombinant USP1/UAF1, Ub-Rhodamine cleavage fluorescence. Potency, µM (titrated, usually from 57.1 µM), actives largely listed as inhibitors. hit rate 0.23% among 390,000; further: nearly all actives have a fitted effect of over 60% in size
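1 nM enzyme complex + cpd, 15 min RT; start with Ub-Rho 150nM final; kinetic fluorescence ex 480/em 540, 6 reads q60 s. Buffer 50mM HEPES pH 7.8, 0.5mM EDTA, 0.1 mg/ml BSA, 1mM TCEP, 0.01% Tween-20.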
EPAC2 ag = qHTS for Agonist of cAMP-regulated guanine nucleotide exchange factor 4 (EPAC2): primary screen; Rap guanine nucleotide exchange factor 4 (Homo sapiens), Q8WZA2; EPAC2 activation, biochemical qHTS; response scale: 100% = 6.5 mM cAMP response; Potency, µM (series often up to 154 µM), actives largely listed as activators; hit rate 0.079% among 360,000; further: nearly all actives have a fitted effect of over 50% in size
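Guanine nucleotide exchange by EPAC2 is measured as reduced fluorescence of BODIPY-GDP once it is released from 250 nM Rap1B. Plates are read kinetically for 30 min at room temperature; results are scaled to 6.5 mM cAMP.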
EPAC1 ag = qHTS for Agonist of cAMP-regulated guanine nucleotide exchange factor 3 (EPAC1): primary screen | Rap guanine nucleotide exchange factor 3 (Homo sapiens), O95398 | Potency, µM (top dose mostly 154 µM), hits mostly activators | AID 720707, 2013 | EPAC1 agonist qHTS, biochemical assay; response scale: 100% = response to 6.5 mM cAMP | hit rate 0.073% among 360,000; further: nearly all actives have a fitted effect of over 60% in size
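Read-out is the fluorescence drop as BODIPY-GDP leaves Rap1B (480 nm excitation, 540 nm emission), recorded every 5 minutes over 30 minutes. Reactions held 100 nM EPAC1, 250 nM Rap1B–BODIPY-GDP and 50 uM GDP, with 6.5 mM cAMP setting full activation.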
BRCA1 expr up = qHTS Assay to Identify Small Molecule Activators of BRCA1 Expression. hit rate 1.1% among 380,000. MCF7-BRCA1-FFLuc reporter, luminescence, 48 h; response scale: scaled: vehicle 0%, 10 µM genistein 100%. AID 624202, 2012. Potency, µM (highest dose often 46.1 µM), usual class: activators; further: nearly all actives have a fitted effect of over 80% in size
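Quantitative HTS in MCF7 cells stably reporting BRCA1 expression via firefly luciferase. Compound treatment lasts 48 h at 37 °C in phenol-red free MEM. Activation is expressed relative to genistein at 10 microM and DMSO.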
Large screens that a line does not name were inactive. Rows were chosen to be rich in hits. Some 1.4% of all compounds tested hit in one or more screens of this group. The call rests on the fitted dose curve; in most records, active means well fitted curve in the direction sought with a large enough effect; inconclusive means small, poorly fitted or top-dose-only effect, or another doubt; inactive means no such curve, though single readings can be large; an effect the other way counts as inactive or inconclusive.

N#Cc1ccccc1S(=O)(=O)N1CCN(C(=O)c2cn(-c3ccccc3)nc2-c2cccnc2)CC1	none
O=C(COc1cccnc1[N+](=O)[O-])Nc1cccc(Br)c1	BRCA1 expr up 11µM
O=C(NCc1cccs1)c1ccc(N2CCCCC2)nc1	BRCA1 expr up 7.9µM
CC(=O)N/N=C\c1ccccc1OC/C=C/c1ccccc1	BRCA1 expr up 2.8µM
O=C(Nc1ccc2c(c1)CCC2)c1cnccn1	BRCA1 expr up 3.5µM
CN(C)CCN1C(=O)C(=O)/C(=C(/O)c2ccc(S(=O)(=O)N3CCOCC3)cc2)C1c1ccc(F)cc1 (stereo not given)	none
C/C(=N\NC(=O)c1csc(C)c1C)c1ccc(C)s1	BRCA1 expr up 10µM
CC(=O)c1cccc(NC(=O)c2cc(-c3ccco3)on2)c1	BRCA1 expr up 10µM
Cc1cc(C)n(-c2nc3ccccc3nc2Nc2ccc(Cl)cc2Cl)n1	none (no result: EPAC2 antagonist, EPAC1 antag, EPAC2 ag, EPAC1 ag, BRCA1 expr up)
COc1ccc(Oc2cnc3ccccc3n2)cc1	BRCA1 expr up 11µM
Cc1onc(-c2c(Cl)cccc2Cl)c1COC(=O)c1ccc([N+](=O)[O-])cc1	USP1 inh inconclusive
COc1cccc(NC2=CC(c3ccc(C(C)C)cc3)N(c3cccc(OC)c3)C2=O)c1 (stereo not given)	none (no result: EPAC2 antagonist, EPAC1 antag, EPAC2 ag, EPAC1 ag, BRCA1 expr up)
Cc1ccc(-n2nnc(-c3cccnc3Cl)n2)cc1	BRCA1 expr up 3.5µM
Cc1c(Cl)cccc1Nc1nc(N)nc(CSCCO)n1	none
O=C1S/C(=C/c2ccc(N3CCOCC3)o2)C(=O)N1Cc1ccc(F)cc1	USP1 inh 14µM, EPAC2 ag inconclusive
COC1=C(N)C(=O)c2nc(C)ccc2C1=O	USP1 inh 7.1µM
CC(NC(=O)C1CCC(CNS(=O)(=O)c2ccc3c(c2)C(C)(C)C(=O)N3C)CC1)c1ccccc1 (stereo not given)	none
CN(c1ccccc1)c1nc(N)c([N+](=O)[O-])c(N2CCCC2)n1	BRCA1 expr up 11µM
CC(C)(C)C1=CC(O)(c2ccccc2)C=C(C(C)(C)C)C1=O	EPAC2 antagonist inconclusive
COc1ccccc1C(O)Cc1nc2ccccc2n1C (stereo not given)	BRCA1 expr up 10µM
Cc1cc([N+](C)(C)C)cc(C)c1/C=C/c1ccnc2ccccc12	none (no result: EPAC2 antagonist, EPAC1 antag, USP1 inh, EPAC2 ag, EPAC1 ag)
CC(=O)c1cnc2c(-c3cccc(Br)c3)cnn2c1C	BRCA1 expr up 8.9µM
COC(=O)CN1C(=O)C(C)(C)c2cc(S(=O)(=O)Nc3ccc(Br)cc3F)ccc21	none (no result: EPAC2 antagonist, EPAC1 antag, EPAC2 ag, EPAC1 ag, BRCA1 expr up)
O=C(NCCc1ccccc1)c1cccc(NC(=O)C2CCCCC2)c1	none
COC1=C(Br)C(=O)c2nc(C)ccc2C1=O	EPAC2 antagonist inconclusive, EPAC1 antag inconclusive, USP1 inh 25µM
CSc1nc2ccc3nc(NC(=O)c4ccc(Cl)s4)sc3c2s1	none
Cc1ccc(/C=C(\CCC(=O)O)c2nc3ccccc3s2)cc1[N+](=O)[O-]	EPAC1 antag 79µM
C=CCn1ccc(=O)nc1SC	none
O=C(N/N=C\c1c(O)ccc2ccccc12)c1ccc(S(=O)(=O)N2CCCCC2)cc1	USP1 inh inconclusive, EPAC2 ag 100µM
CCC(C)Oc1nc(C)cc(C)c1S(=O)(=O)c1ccccc1C (stereo not given)	none
NC(=O)C1CCN(C(=O)CCSc2ccc(Cl)cc2)CC1	none
